Consider 79 compounds from PubChem BioAssay AID493170 (National Center for Advancing Translational Sciences (NCATS), 2011).

This experiment concerns the target Ubiquitin carboxyl-terminal hydrolase 2 (Homo sapiens) (UniProt O75604). Briefly: Ub-rhodamine 110 based assay for inhibitors Ubiquitin-specific Protease USP2a. Also: nearly all actives have a fitted effect of over 50% in size. The essentials: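 Kinetic fluorescence (485/531 nm) read each minute over 7 min after adding Ub-Rhod110 (150 nM final) to USP2a (5 nM final). The enzyme had 30 min RT exposure to compounds beforehand in Tris pH 8.0 buffer with CaCl2, CHAPS and beta-ME.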

Inconclusive results are not listed. Where a call stands in place of a potency, no number is given. Active and inactive are the calls of the source. Calls follow the shape of the dose curve; as a rule, active = well fitted inhibition curve with a large enough effect; inconclusive = small, poorly fitted or top-dose-only effect, or effect the other way; inactive = flat fitted curve, though single readings scatter.
Potency is read from the fitted curve at half-maximal effect.

Sequence of Ubiquitin carboxyl-terminal hydrolase 2 (Homo sapiens) (O75604 whole entry, looked up): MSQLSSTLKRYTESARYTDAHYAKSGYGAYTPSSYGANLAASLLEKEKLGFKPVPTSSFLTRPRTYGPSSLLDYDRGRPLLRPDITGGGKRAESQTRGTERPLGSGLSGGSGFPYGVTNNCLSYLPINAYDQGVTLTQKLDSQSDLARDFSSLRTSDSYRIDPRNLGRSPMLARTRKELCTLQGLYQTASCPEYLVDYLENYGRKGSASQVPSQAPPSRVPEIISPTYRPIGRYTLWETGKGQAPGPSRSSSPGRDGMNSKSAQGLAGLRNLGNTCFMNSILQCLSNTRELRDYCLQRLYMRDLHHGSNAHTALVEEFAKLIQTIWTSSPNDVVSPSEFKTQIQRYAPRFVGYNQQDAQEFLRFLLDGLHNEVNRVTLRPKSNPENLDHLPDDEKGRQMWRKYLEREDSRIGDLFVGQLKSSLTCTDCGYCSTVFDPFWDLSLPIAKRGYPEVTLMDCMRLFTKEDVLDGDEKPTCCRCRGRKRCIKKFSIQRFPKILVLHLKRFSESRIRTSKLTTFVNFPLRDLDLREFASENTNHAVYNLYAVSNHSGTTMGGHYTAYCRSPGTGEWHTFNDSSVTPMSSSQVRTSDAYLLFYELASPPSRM

Consider `COc1ccc(CCN2C(=O)/C(=C\c3ccco3)SC2=S)cc1OC`, for which the Potency result was “inactive”.
With `CC(CN1CCCCC1)OC(=O)c1ccc(Cl)cc1` (centres undefined) the entry was “inactive”; with `CCOC(=O)c1c(-c2ccc(C)o2)csc1NC(=O)COC(=O)c1ccc(NC(N)=O)cc1`, 7.08 µM (active).
With `O=C(O)CC1(CC(=O)Nc2ccc3ccccc3c2)CCCCC1` the entry was “inactive”; with `CCCCCCCCCCOC(=O)Cn1c(COc2ccc(OC)cc2)[n+](C)c2ccccc21`, “inactive”.
With `Cc1ccc(Nc2cc(C)nc(NCc3ccccc3)n2)cc1` the entry was “inactive”; with `CCOC(=O)Nc1nnc(CCc2ccccc2)s1`, “inactive”.
Take `Cc1c(C(=O)NCc2c(F)cc(F)cc2F)oc2ccc(S(=O)(=O)N3CCOCC3)cc12`: the Potency result was “inactive”.
With `COc1ccccc1-n1c(SCC(=O)Nc2ccc(C)cc2)nc(O)cc1=O` the entry was “inactive”; with `COc1cc2c(C(=O)N3CCN(c4cccc(Cl)c4)CC3)cn(CC(C)C)c(=O)c2cc1OC`, “inactive”; with `O=C1c2ccccc2C(=O)N1CCCCn1c(=O)oc2ccccc21`, “inactive”.
With `Cc1nc2n(n1)CC(O)CS2` (centres undefined) the entry was “inactive”; with `Cc1cc(C)c(NC(=O)C[N+](C)(C)CC(O)COc2cccc3ccccc23)c(C)c1` (centres undefined), “inactive”; with `Cc1cc(C(=O)OCC(=O)c2cccc([N+](=O)[O-])c2)c2cccc(C)c2n1`, 10 µM (active).
With `O=C(c1cc(-c2ccco2)on1)N1CCc2ccccc2C1` the figure was 10 µM (active); with `CC(=O)COc1ccc2c(-c3ccccc3)cc(=O)oc2c1`, “inactive”; with `CCOc1ccc(CCn2c(-c3ccco3)nc3ccccc3c2=O)cc1OCC`, “inactive”.
On to `Cc1noc(/C=C/NCc2cccnc2)c1S(=O)(=O)N(C)CC(=O)N1CCc2ccccc21`, for which the Potency result was “inactive”.
With `O=C(CCN1C(=O)/C(=C\c2ccco2)SC1=S)Nc1ccc(C(=O)O)c(O)c1` the figure was 7.94 µM (active); with `O=C1Nc2ccccc2SC(c2ccccc2)C1O` (centres undefined), 3.98 µM (active).
With `O=S(=O)(c1ccccc1)N(CC1CO1)c1cc(Cl)ccc1Cl` (centres undefined) the entry was “inactive”.
With `CC(C)C(=O)N=c1sc2cc(F)cc(F)c2n1C` the entry was “inactive”.
`COC(=O)CSc1nnc(NC(=O)C2CC(=O)N(c3ccc(F)cc3)C2)s1` (centres undefined): the Potency was 11.2 µM (active).
With `Cc1cc(NC(=O)COC(=O)CCCOc2ccc(Cl)cc2C)no1` the entry was “inactive”.
`C/C(Cn1nnc2ccccc21)=N\OC(=O)c1ccccc1C`: the Potency result was “inactive”.
For the compound `NC(=O)c1ncc(C(F)(F)F)cc1Oc1cccc(F)c1`, the Potency entry is “inactive”.
With `COc1ccc(/C=C2\SC(=S)N(NS(=O)(=O)c3ccc(C)cc3)C2=O)c(OC)c1` the figure was 10 µM (active).
Consider `O=C(Nc1cccc(C(F)(F)F)c1)/C(=C\c1ccco1)NC(=O)c1cccs1`, for which the Potency result was “inactive”.
With `O=C(O)c1cccc2c1C(=O)c1ccc(-c3ccc(F)cc3OCc3ccccc3)cc1S2(=O)=O` the figure was 11.2 µM (active); with `Cc1ccc(C(=O)N(c2c(C)n(C)n(-c3ccccc3)c2=O)C(C)C)cc1`, “inactive”; with `Cc1cc(SCC(=O)NC2CCCCC2)nc2ccccc12`, “inactive”.
With `Cc1ccc(CNC(=O)CCNS(=O)(=O)c2ccc(C)cc2)cc1` the entry was “inactive”.
With `Cc1c(NC(=O)C2CCCN2S(=O)(=O)c2ccc(Cl)cc2)c(=O)n(-c2ccccc2)n1C` (centres undefined) the entry was “inactive”; with `CNC(=O)NC(=O)CSc1ccc(NC(C)=O)cc1`, “inactive”; with `CC(C)(C)C1CCc2nc(NC(=O)Cc3cn4ccsc4n3)sc2C1` (centres undefined), “inactive”.
Take `CC(=O)NS(=O)(=O)c1ccc(NC(=O)c2cc(-c3ccc(C)c(C)c3)nc3ccccc23)cc1`: the Potency was 11.2 µM (active).
With `O=S(=O)(NC1CCSc2ccccc21)c1ccccc1` (centres undefined) the entry was “inactive”; with `COc1ccc2[nH]c(=O)c(CN(C)C(=O)C3CCCCC3)cc2c1`, “inactive”.
As for `O=C1COc2ccc(C(=O)COC(=O)/C=C/c3ccc(Br)o3)cc2N1`, the Potency is 2.24 µM (active).
With `O=C(Nn1c(SCc2ccc([N+](=O)[O-])cc2)nc2ccccc2c1=O)c1ccc(F)cc1` the figure was 10 µM (active); with `CCOC(=O)Nc1ccc(S(=O)(=O)Nc2cc(C)nc(C)n2)cc1`, “inactive”; with `COCCn1c(CN(Cc2ccccc2)Cc2ccccc2)nc2c1c(=O)n(C)c(=O)n2C`, “inactive”.
With `CC(C)(C)C1CCC2(CC1)Nc1cccc3cccc(c13)N2` the entry was “inactive”; with `COc1ccc(/C=C2/SC(=S)N(c3ccc(S(=O)(=O)Nc4nccs4)cc3)C2=O)cc1`, 3.16 µM (active).
With `FC(F)(F)c1cnc2c(c1)Nc1ccccc1S2` the entry was “inactive”; with `CC(C)(C)CC(C)(C)NCC(=O)Nc1c2c(nc3ccccc13)CCC2`, “inactive”; with `O=[N+]([O-])c1cc(-c2ccc(/C=N\n3cnnc3)o2)cc([N+](=O)[O-])c1`, 11.2 µM (active).
Consider `Nc1c(C(=O)Nc2ccc(Cl)cc2)oc2ccccc12`, for which the Potency entry is “inactive”.
With `Cc1cc(C(=O)CSc2nnc(Nc3ccccc3F)s2)c(C)n1CC1CCCO1` (centres undefined) the entry was “inactive”; with `Nc1ccccc1S(=O)(=O)NC1=NCCCCC1`, “inactive”.
Regarding `N#Cc1cccc(C(=O)N(CCc2ccccc2)Cc2cccs2)c1`, the Potency entry was “inactive”.
With `O=C(O)CCn1c(C2CCCCC2)nc2ccccc21` the entry was “inactive”; with `O=C(CN1C(=O)/C(=C2\SC(=S)N(CCS(=O)(=O)O)C2=O)c2ccccc21)Nc1cccc(Br)c1`, 5.62 µM (active); with `Cc1ccc(NC(=O)COC(=O)c2ccc(NC(=O)CC#N)cc2)cc1S(=O)(=O)N1CCOCC1`, 10 µM (active).
With `O=C(CSc1nc2ccccc2[nH]1)Nc1ccc2c(c1)OCCO2`, the Potency entry is “inactive”.
As to `Cc1ccc(N=C2NC(=O)/C(=C/C=C/c3ccco3)S2)cc1C`, the Potency is 5.01 µM (active).
With `CCOC(=O)C1CCN(CC(O)COc2ccc(C(C)(C)C)cc2)CC1` (centres undefined) the entry was “inactive”; with `O=C(Nc1cccc(Cl)c1)Nc1nnc(CC2=CCCCC2)s1`, “inactive”; with `CCC(C)(C(=O)NC1CCCCC1)N(C(=O)C1CCC(=O)N1)c1ccccc1` (centres undefined), “inactive”.
As for `COc1cc(OC)cc(-c2c(C#Cc3ccsc3)c3cc(-c4ccc(OC)c(OC)c4)ccc3n2C)c1`, the Potency entry is “inactive”.
Take `Cc1ccc(-c2c(C)n([O-])c3c([n+]2=O)CCC3)o1`: the Potency entry is “inactive”.
With `O=C(Nc1ccc(N2CCCC2)cc1)c1ccc(Br)cc1` the figure was 8.91 µM (active).
With `COc1cc(C2C(C#N)=C(N)Oc3c2ccc2ccccc32)ccc1OCC(=O)Nc1cccc(C)c1` (centres undefined) the entry was “inactive”; with `CC(C(=O)Nc1ccc(C(=O)O)c(O)c1)N1C(=O)/C(=C\c2ccco2)SC1=S` (centres undefined), 10 µM (active).
With `COC(=O)c1ccc(NC(=O)CSC2=Nc3ccccc3C3CC=NN23)cc1` (centres undefined) the entry was “inactive”; with `COc1ccc(/C=C2\SC(=O)N(CC(=O)Nc3cccc(C)c3)C2=O)cc1O`, 8.91 µM (active).
Consider `CCC1SC2=NC(C)=C(C(=O)OCCOC)C(c3ccc(C(=O)OC)cc3)N2C1=O` (centres undefined), for which the Potency entry is “inactive”.
With `CC(=O)c1ccc2c(c1)C1C=CCC1C(C(=O)O)N2` (centres undefined) the figure was 10 µM (active); with `COCCn1c(SCC(=O)Nc2cc(C)on2)nnc1-c1ccccc1`, “inactive”.
With `CCc1cc2c(=O)c(-n3cnc4ccccc43)coc2cc1O` the entry was “inactive”.
With `CCn1cc(C(=O)N2CCOCC2)c(=O)c2cc(S(=O)(=O)N(C)C)ccc21` the entry was “inactive”; with `COc1ccc(-n2c(=S)[nH]c3cc(C(=O)NCc4ccc(F)cc4)ccc3c2=O)c(OC)c1`, “inactive”; with `CC(C)(C)C(=O)Nc1c2c(nc3c1CCC3)CCCC2`, “inactive”.
For the compound `CC(C)n1nc(C(=O)Nc2ccccc2N2CCOCC2)c2ccccc2c1=O`, the Potency result is “inactive”.
Regarding `O=C(N/N=C/c1ccc(F)cc1)c1cc(-c2ccco2)nc2ccccc12`, the Potency was 2 µM (active).
With `CSc1cccc(NC(=O)c2ccccc2N(C)S(C)(=O)=O)c1` the entry was “inactive”; with `CCCn1c(N2CCN(Cc3cccc(C)c3)CC2)nc2c1c(=O)[nH]c(=O)n2C`, “inactive”.
With `CC1(C)CC(=O)C2=C(C1)Oc1ncn(CCCO)c(=N)c1C2c1ccccc1` (centres undefined) the entry was “inactive”.
With `O=C(CSc1nccc(=O)[nH]1)N1N=C2/C(=C/c3ccco3)CCCC2C1c1ccco1` (centres undefined) the figure was 10 µM (active).
